In PubChem BioAssay AID1259245 (Vanderbilt High Throughput Screening Facility, 2017) one finds compound max-min signal, glutamate response, % of max and glutamate slope, % of max data, which are given here for 47 molecules.

The whole screen tested about 40,000 compounds, of which about 1,400 (3.5%) were called active.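 The calls were made as follows: active = any of four per-well response measures lying three or more SD from its plate-wide compound average, in either direction; inactive = the rest, inconclusive results apart.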 Many of the other results were omitted from the sample, so actives are more common in it than they were.

This assay deals with Voltage-dependent calcium channel gamma-2 subunit (Mus musculus) + Glutamate receptor 2 (Rattus norvegicus) (UniProt O88602+P19491). Description: AMPAR-TARP gamma-2 complex positive or negative modulation – cell-based, membrane potential dye, primary screen (AID 1259245). The conditions noted are these: HEK293 GluA2+stargazin, membrane potential dye (FDSS), glutamate EC50, at 30 µM, hits were called plate by plate, in both directions; compound max-min signal: compound-alone response (agonism); glutamate slope, % of max: measured here: glutamate response slope, % max.
Voltage-dependent calcium channel gamma-2 subunit (Mus musculus) + Glutamate receptor 2 (Rattus norvegicus), sequence (O88602 whole entry, looked up): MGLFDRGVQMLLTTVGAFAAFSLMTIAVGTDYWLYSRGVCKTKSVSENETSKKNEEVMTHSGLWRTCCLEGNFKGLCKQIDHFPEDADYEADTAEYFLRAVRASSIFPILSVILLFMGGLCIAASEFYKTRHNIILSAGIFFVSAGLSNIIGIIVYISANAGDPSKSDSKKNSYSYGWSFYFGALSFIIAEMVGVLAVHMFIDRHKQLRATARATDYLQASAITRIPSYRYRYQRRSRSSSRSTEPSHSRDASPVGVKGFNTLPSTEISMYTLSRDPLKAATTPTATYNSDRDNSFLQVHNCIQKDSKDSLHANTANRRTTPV
Voltage-dependent calcium channel gamma-2 subunit (Mus musculus) + Glutamate receptor 2 (Rattus norvegicus), sequence (P19491 whole entry, looked up): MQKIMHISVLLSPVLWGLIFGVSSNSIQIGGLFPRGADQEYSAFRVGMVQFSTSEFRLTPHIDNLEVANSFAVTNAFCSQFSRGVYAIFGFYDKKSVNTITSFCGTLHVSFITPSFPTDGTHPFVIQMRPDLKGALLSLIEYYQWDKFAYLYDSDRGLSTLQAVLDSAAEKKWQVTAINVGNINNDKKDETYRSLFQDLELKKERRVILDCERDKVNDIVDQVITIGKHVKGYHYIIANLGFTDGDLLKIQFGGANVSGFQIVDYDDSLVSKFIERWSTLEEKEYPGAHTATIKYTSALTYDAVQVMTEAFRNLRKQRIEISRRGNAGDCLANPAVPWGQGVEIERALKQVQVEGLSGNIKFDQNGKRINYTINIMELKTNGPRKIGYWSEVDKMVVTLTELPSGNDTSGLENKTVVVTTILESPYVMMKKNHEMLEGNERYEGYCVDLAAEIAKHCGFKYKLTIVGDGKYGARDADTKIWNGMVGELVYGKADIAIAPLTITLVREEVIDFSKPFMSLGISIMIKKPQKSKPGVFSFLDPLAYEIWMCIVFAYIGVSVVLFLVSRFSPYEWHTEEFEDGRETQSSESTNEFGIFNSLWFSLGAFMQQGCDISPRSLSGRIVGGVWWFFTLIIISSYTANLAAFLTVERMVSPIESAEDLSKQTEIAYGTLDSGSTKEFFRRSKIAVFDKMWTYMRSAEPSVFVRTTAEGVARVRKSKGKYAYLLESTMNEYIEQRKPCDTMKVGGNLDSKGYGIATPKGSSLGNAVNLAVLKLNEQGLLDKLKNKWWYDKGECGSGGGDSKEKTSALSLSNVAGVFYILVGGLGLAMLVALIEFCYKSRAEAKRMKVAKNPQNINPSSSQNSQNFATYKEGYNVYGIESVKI
As to `CCCN(CCC)S(=O)(=O)c1cc([N+](=O)[O-])ccc1C`, the compound max-min signal came to 0.0514; the glutamate response, % of max is 71% (active); the glutamate slope, % of max is 88.7%.

Take `CCCOc1ccc(N2CCN(C(=O)COc3ccc4ccccc4c3)CC2)nn1`: the compound max-min signal stood at 0.0411; the glutamate response, % of max is 42.7% (inactive); the glutamate slope, % of max turned out to be 61.1%.

On to `COc1cn(CC(=O)Nc2ccc3c(c2)OCO3)c(CSc2nnnn2C)cc1=O`, for which the compound max-min signal stood at 0.0535; the glutamate response, % of max is 23.6% (inactive); the glutamate slope, % of max was 48.2%.

Consider `O=C(Nc1ccc(S(=O)(=O)Nc2nccs2)cc1)c1csc(-c2cnccn2)n1`, for which the compound max-min signal was found to be 0.274; the glutamate response, % of max was 48.2% (active); the glutamate slope, % of max worked out at 85.9%.

Take `CCNC(=O)CSc1nc(-c2ccccc2)c(NC(=O)CC2CCCC2)s1`: the compound max-min signal came out at 0.0584; the glutamate response, % of max was 31.3% (inactive); the glutamate slope, % of max was found to be 44.8%.

For the molecule `CC(=O)NCCn1ncc2c(N3CCN(c4ccccc4)CC3)ncnc21`, the compound max-min signal was determined as 0.109; the glutamate response, % of max is 30% (inactive); the glutamate slope, % of max amounted to 56.7%.

For `Cc1ccccc1NC(=O)NC1(c2nc(-c3ccsc3)no2)CCCCC1`, the compound max-min signal was 0.081; the glutamate response, % of max is 34.5% (inactive); the glutamate slope, % of max was found to be 56%.

On to `CSc1cccc(NC(=O)Cn2c(=O)n(C3CC3)c(=O)c3nscc32)c1`, for which the compound max-min signal is 0.107; the glutamate response, % of max was 26.5% (inactive); the glutamate slope, % of max turned out to be 50.3%.

As for `O=C(NCCCn1ccnc1)C(=O)Nc1c2c(nn1-c1ccc(Cl)cc1)CSC2`, the compound max-min signal was 0.0348; the glutamate response, % of max is 37.9% (inactive); the glutamate slope, % of max was 64.4%.

Take `C=CCN1CC(c2nc3ccccc3n2Cc2cccc(Cl)c2)CC1=O` (stereo unspecified): the compound max-min signal came to 0.132; the glutamate response, % of max was 29.6% (active); the glutamate slope, % of max came to 36.6%.

Take `COc1ccc(S(=O)(=O)NCC(c2cccn2C)N2CCOCC2)cc1OC` (stereo unspecified): the compound max-min signal turned out to be 0.0786; the glutamate response, % of max is 34.5% (inactive); the glutamate slope, % of max is 60.4%.

For the molecule `CCN1CC(c2nc3ccccc3n2Cc2ccccc2F)CC1=O` (stereo unspecified), the compound max-min signal came out at 0.0186; the glutamate response, % of max was 31.3% (inactive); the glutamate slope, % of max is 50%.

As for `COc1cc(Cl)ccc1C(=O)NC1(c2nc(-c3ccsc3)no2)CCCCC1`, the compound max-min signal was 0.0754; the glutamate response, % of max was 37.6% (inactive); the glutamate slope, % of max came out at 63.1%.

With `O=C(CSCc1ccccc1)Nc1ccccc1F`, the compound max-min signal stood at 0.0999; the glutamate response, % of max was 23.2% (inactive); the glutamate slope, % of max worked out at 36.5%.

In the case of `Cc1cc(C)n(CCNC(=O)/C=C/c2cccs2)n1`, the compound max-min signal is 0.131; the glutamate response, % of max was 25.6% (inactive); the glutamate slope, % of max stood at 56.8%.

Turning to `COc1ccc(-n2nc3c(c2NC(=O)C(=O)NC2CCCC2)CS(=O)(=O)C3)cc1`, the compound max-min signal was 0.0561; the glutamate response, % of max is 41.9% (inactive); the glutamate slope, % of max amounted to 51.3%.

`O=c1ccc2cc(S(=O)(=O)Nc3cc(Cl)ccc3O)ccc2o1`: the compound max-min signal turned out to be 0.209; the glutamate response, % of max was 16.4% (active); the glutamate slope, % of max is 35.5%.

As for `CCCNC(=O)Cn1c(=O)c2c(N3CCN(C(=O)c4ccco4)CC3)c(C)cnc2n(C)c1=O`, the compound max-min signal was 0.127; the glutamate response, % of max is 48.2% (inactive); the glutamate slope, % of max was 70%.

For the molecule `CC(=O)N1CCN(c2ccnc3c2c(=O)n(CC(=O)NCC2CCCO2)c(=O)n3C)CC1` (stereo unspecified), the compound max-min signal stood at 0.0945; the glutamate response, % of max is 51% (inactive); the glutamate slope, % of max was 78.2%.

In the case of `Cc1cc(C)c2c(n1)sc1c(=O)n(CC(=O)Nc3ccccc3Br)cnc12`, the compound max-min signal came to 0.125; the glutamate response, % of max is 47% (inactive); the glutamate slope, % of max turned out to be 70.2%.

`COC(=O)c1ccc(NC(=O)CSc2ccc(NC(=O)c3ccco3)nn2)cc1`: the compound max-min signal is 0.0425; the glutamate response, % of max is 23.1% (active); the glutamate slope, % of max was determined as 46.9%.

For the molecule `CCOc1ccc2nc(N(Cc3ccncc3)C(=O)/C=C/c3cccs3)sc2c1`, the compound max-min signal worked out at 0.107; the glutamate response, % of max is 21.1% (inactive); the glutamate slope, % of max worked out at 47.3%.

For `O=C1/C(=C/c2cccnc2)SC(=S)N1c1ccc2c(c1)OCCO2`, the compound max-min signal worked out at 0.116; the glutamate response, % of max is 41.7% (inactive); the glutamate slope, % of max worked out at 65.3%.

For `CCOc1ccc(C)cc1S(=O)(=O)Nc1cc(Cl)ccc1O`, the compound max-min signal was determined as 0.184; the glutamate response, % of max is 20.5% (inactive); the glutamate slope, % of max worked out at 42.7%.

Regarding `COC(=O)c1ccsc1NC(=O)CC1Sc2ccccc2NC1=O` (stereo unspecified), the compound max-min signal was found to be 0.0707; the glutamate response, % of max is 30.1% (inactive); the glutamate slope, % of max stood at 49.8%.

Turning to `COc1ccc2cc(CNc3ccccc3)c(=O)n(CC(=O)Nc3ccccc3OC)c2c1`, the compound max-min signal worked out at 0.0876; the glutamate response, % of max is -1.71% (active); the glutamate slope, % of max stood at 4.4%.

On to `CS(=O)(=O)N1CCCCC1C(=O)Nc1nc(-c2ccccn2)cs1` (stereo unspecified), for which the compound max-min signal worked out at 0.116; the glutamate response, % of max is 43% (inactive); the glutamate slope, % of max worked out at 58.9%.

Take `COc1cc(C)c(C)cc1S(=O)(=O)NCC(O)c1ccc(C(F)(F)F)cc1` (stereo unspecified): the compound max-min signal came to 0.216; the glutamate response, % of max is 20.5% (active); the glutamate slope, % of max worked out at 36%.

As for `Cc1cnc2c(c1SCC(=O)O)c(=O)n(C)c(=O)n2C`, the compound max-min signal stood at 0.0266; the glutamate response, % of max is 30.3% (inactive); the glutamate slope, % of max was found to be 58%.

On to `COc1ccc(CNC(=O)N2CCC(c3cccs3)CC2)cc1`, for which the compound max-min signal stood at 0.14; the glutamate response, % of max is 40.4% (inactive); the glutamate slope, % of max was determined as 59.7%.

`COc1ccc(OC)c2sc(N(Cc3ccccn3)C(=O)Cc3ccc(S(C)(=O)=O)cc3)nc12`: the compound max-min signal was 0.0642; the glutamate response, % of max was 28.9% (inactive); the glutamate slope, % of max came out at 45.5%.

Take `COc1ccc(/C=C2\Oc3c(ccc4c3CN(c3ccc(F)cc3)CO4)C2=O)c(OC)c1OC`: the compound max-min signal was 0.103; the glutamate response, % of max was 23.7% (inactive); the glutamate slope, % of max is 51.7%.

`COc1ccc2sc(N(CC3CCCO3)C(=O)C3CCCC3)nc2c1` (stereo unspecified): the compound max-min signal was 0.117; the glutamate response, % of max was 20% (inactive); the glutamate slope, % of max came out at 33.1%.

As for `C=CCOC(=O)COc1ccc2c(c1)O/C(=C\c1cc(OC)ccc1OC)C2=O`, the compound max-min signal came to 0.106; the glutamate response, % of max is 58.4% (inactive); the glutamate slope, % of max stood at 60.4%.

`COc1cc2cc(CNc3ccc(C)cc3)c(=O)n(CC(=O)Nc3ccccc3F)c2cc1OC`: the compound max-min signal was 0.116; the glutamate response, % of max was 25.6% (inactive); the glutamate slope, % of max is 49.4%.

`CCOc1ccc2c(=O)c(Oc3ccccc3Br)coc2c1`: the compound max-min signal was found to be 0.0905; the glutamate response, % of max is 40.8% (inactive); the glutamate slope, % of max was 58.4%.

Regarding `COc1ccccc1OCC(=O)Nc1cc(C(=O)N2CCOCC2)cn(C)c1=O`, the compound max-min signal was found to be 0.134; the glutamate response, % of max is 36.2% (inactive); the glutamate slope, % of max was 63%.

Take `O=C(Nn1cnc2c(cnn2-c2cccc(Cl)c2)c1=O)c1ccc(-c2ccccc2)cc1`: the compound max-min signal was determined as 0.0867; the glutamate response, % of max was 36% (inactive); the glutamate slope, % of max is 64%.

For `Cc1cccc(Cn2c(=O)c3c(nc4n(-c5ccccc5O)c(C)c(C)n34)n(C)c2=O)c1`, the compound max-min signal came out at 0.11; the glutamate response, % of max was 3.33% (active); the glutamate slope, % of max came to 16.2%.

Regarding `CN1CCc2c(sc(NC(=O)c3ccc(Br)cc3)c2-c2nc3ccccc3s2)C1`, the compound max-min signal is 0.139; the glutamate response, % of max is 53.9% (inactive); the glutamate slope, % of max worked out at 74%.

With `O=C(NCc1ccsc1)c1c(F)cccc1F`, the compound max-min signal worked out at 0.0794; the glutamate response, % of max is 28.8% (inactive); the glutamate slope, % of max was determined as 48.6%.

`CCN1CC(c2nc3ccccc3n2Cc2ccc(Cl)cc2)CC1=O` (stereo unspecified): the compound max-min signal came out at 0.0749; the glutamate response, % of max was 45% (inactive); the glutamate slope, % of max stood at 70.4%.

For the molecule `COCC(C)(O)CNC(=O)c1cc(C)oc1C` (stereo unspecified), the compound max-min signal was 0.0874; the glutamate response, % of max is 39.3% (inactive); the glutamate slope, % of max was determined as 66.3%.

In the case of `O=C(NCC1(c2cccs2)CC1)Nc1c(F)cccc1F`, the compound max-min signal was 0.107; the glutamate response, % of max is 24.4% (inactive); the glutamate slope, % of max came to 44%.

In the case of `O=C(Nc1cccc(N2CCCCC2=O)c1)c1cc([N+](=O)[O-])ccc1Cl`, the compound max-min signal is 0.113; the glutamate response, % of max is 24.4% (inactive); the glutamate slope, % of max stood at 52.2%.

As to `COc1ccccc1NC(=O)c1csc(NS(=O)(=O)c2ccccc2)n1`, the compound max-min signal turned out to be 0.0914; the glutamate response, % of max was 30.6% (inactive); the glutamate slope, % of max was found to be 47.5%.

As to `COc1ccc2c(=O)c(Oc3ccc(C(=O)N4CCN(c5ccccn5)CC4)cc3)c(C)oc2c1`, the compound max-min signal turned out to be 0.0327; the glutamate response, % of max was 28.3% (active); the glutamate slope, % of max was found to be 56.7%.
